Structures are written as SMILES. Hit rate of the full screen: of about 390,000 compounds, about 4,000 (1%) were called active. Where a call stands in place of a potency, no number is given. Not shown: some 4% with an inconclusive outcome. The sample as a whole holds a higher share of actives than the screen did. Unmarked numbers belong to inactive results. Calls follow the shape of the dose curve; as a rule, active = well fitted inhibition curve with a large enough effect; inconclusive = small, poorly fitted or top-dose-only effect; inactive = no such curve, though single readings can be large or run the other way.
Potency is read from the fitted curve at half-maximal effect.

Chain of Thioredoxin reductase 1, cytoplasmic (Rattus norvegicus) (O89049 whole entry, looked up): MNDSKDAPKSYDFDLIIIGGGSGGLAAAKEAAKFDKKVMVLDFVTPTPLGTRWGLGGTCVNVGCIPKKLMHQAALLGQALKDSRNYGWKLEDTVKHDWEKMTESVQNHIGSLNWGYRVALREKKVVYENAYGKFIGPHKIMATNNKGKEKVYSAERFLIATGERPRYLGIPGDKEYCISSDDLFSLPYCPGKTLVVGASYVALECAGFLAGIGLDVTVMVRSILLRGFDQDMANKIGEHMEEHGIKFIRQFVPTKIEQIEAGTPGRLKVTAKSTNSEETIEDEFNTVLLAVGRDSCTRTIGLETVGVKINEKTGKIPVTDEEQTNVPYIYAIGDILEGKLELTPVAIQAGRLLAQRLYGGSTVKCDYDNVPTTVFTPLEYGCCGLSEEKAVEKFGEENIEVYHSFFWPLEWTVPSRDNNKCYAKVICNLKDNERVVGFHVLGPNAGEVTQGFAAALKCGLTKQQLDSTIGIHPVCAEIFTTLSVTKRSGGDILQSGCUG

This assay has as its target Thioredoxin reductase 1, cytoplasmic (Rattus norvegicus) (UniProt O89049). The assay can be described thus: qHTS Assay for Inhibitors of Mammalian Selenoprotein Thioredoxin Reductase 1 (TrxR1): qHTS. Also: nearly all actives have a fitted effect of over 65% in size. Particulars: recombinant rTrxR1, NADPH fluorescence consumption, selenite substrate; series mostly up to 114 µM. In short, it runs like this:
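Rat TrxR1 (90 nM in the dispensed reagent) was pre-reduced with 400 uM NADPH for 5 min at room temperature, then incubated with compound for 15 min. After 400 uM selenite was added, NADPH fluorescence (Ex 340/Em 450 nm) was followed for 8 min.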
In general terms: In qHTS, concentration-response curves come from the screen itself.
In the case of `CCNC(=O)Cn1nc(C)n2c(cc3c(OC)cccc32)c1=O`, the Potency entry is “inactive”.
Same read-out and setting: for `COc1cccc(NCCC(=O)c2cccc([N+](=O)[O-])c2)c1` the value was 20 µM (active).
Same read-out and setting: for `CCC(Sc1nc2n[nH]c(C)c2c(=N)n1-c1ccccc1Cl)C(=O)N(CC)CC` (centres undefined) the value was “inactive”.
On the same count and under the same terms, as for `O=C(NCc1ccco1)c1ccc(NS(=O)(=O)c2cccc([N+](=O)[O-])c2)cc1`, the entry is “inactive”; as for `COC(=O)c1sc(NC(=O)COC(=O)C2CCC2)c(C(=O)OC)c1C`, “inactive”.
With `COc1ccc(-c2nc3ccc(C(=O)NCc4ccc(C)cc4)cc3nc2-c2ccc(OC)cc2)cc1`, the activity change, negative = inhibition was 36.4% [at 57.1 µM].
For `O=C(CN1CCN(S(=O)(=O)c2cc(Cl)ccc2Cl)CC1)c1ccc(O)c(O)c1`, the Potency is 44.7 µM (active).
Turning to `COc1cc2ccccc2cc1C(=O)Nc1cccc(-c2nc3ccccc3o2)c1`, the Potency result was “inactive”.
As to `CCN1CCC(O)(/C=C/c2ccc(C)cc2)C(C(=O)/C=C/c2ccc(C)cc2)C1` (centres undefined), the Potency was 1.26 µM (active).
On the same count and under the same terms, as for `N#Cc1cc2[nH]c(=O)c(=O)[nH]c2cc1[N+](=O)[O-]`, the entry is “inactive”; as for `COc1ccccc1CN1CCNC(=O)C1CC(=O)N(C)CC1CCOCC1` (centres undefined), “inactive”.
Still for that read-out and setting: as for `Oc1c(C(c2ccc(F)cc2)N2CCN(Cc3ccccc3)CC2)sc2nc(-c3ccco3)nn12` (centres undefined), the entry is “inactive”.
For `CC1(C)C=Cc2c(ccc(C(=O)/C=C/c3ccccc3)c2O)O1`, the Potency entry is “inactive”.
For the compound `C=CCN1C(=O)C(O)(CC(=O)c2ccccn2)c2ccccc21` (centres undefined), the Potency entry was “inactive”.
Same read-out and setting: for `COc1cc(OC)c2c(C)cc(=O)oc2c1C(CCN1CCCCC1)c1ccc(N(C)C)cc1` (centres undefined) the value was “inactive”; for `Cc1ccc2nc(N3CCN(c4cccc(Cl)c4)CC3)c3nnnn3c2c1`, “inactive”; for `O=C(Cn1c(-c2cccs2)cc2ccccc21)NCCc1ccc(Cl)cc1`, “inactive”.
The same measure, in the same setting: as for `Cc1cccc(S(=O)(=O)c2cn(Cc3ccccc3)c3cc(N4CCOCC4)c(F)cc3c2=O)c1`, the entry is “inactive”.
Same read-out and setting: as for `COc1c(O)ccc2c1CN1CCc3cc4c(cc3C1C2)OCO4` (centres undefined), the figure is 50.1 µM (active); as for `O=[N+]([O-])c1cccc(/C([O-])=C(/C(=S)Nc2ccccc2F)[n+]2ccccc2)c1`, “inactive”; as for `Cc1ccccc1OCCC(=O)OCC(=O)NC(C)c1ccccc1` (centres undefined), “inactive”.
With `CCN(CC(=O)Nc1ccccc1OC)C(=O)Cn1cnc2ccccc2c1=O`, the Potency entry was “inactive”.
The same measure, in the same setting: for `Cc1ccc(NC(=O)CSc2nc3ccccc3c3nc(CCn4cncc4C)nn23)cc1F` the value was “inactive”; for `Fc1cc(Br)ccc1NC(=S)Nc1cccnc1`, 50.1 µM (active); for `O=C(Cc1ccccc1)Nc1sc2c(c1C(=O)Nc1ccc(Br)cc1)CCC2`, “inactive”.
Same read-out and setting: as for `O=C(CCC1N=C2c3ccccc3N=C(SCc3ccccc3F)N2C1=O)NCCc1ccccc1` (centres undefined), the entry is “inactive”.
On the same count and under the same terms, for `COc1cc(C(=O)N(Cc2ccc(C(C)C)cc2)C2CCS(=O)(=O)C2)cc(OC)c1OC` (centres undefined) the value was “inactive”; for `CCCCC(O)(CCCC)C(=O)NN(C(=O)CCl)c1ccccc1`, 10 µM (active); for `CCc1ccc(NS(=O)(=O)c2ccc3[nH]cc(C(=O)NCCc4cccc(C)c4)c(=O)c3c2)cc1`, “inactive”.
Turning to `Oc1ccc(N2CCN(C(=S)NCc3ccccc3)CC2)cc1`, the Potency entry is “inactive”.
On the same count and under the same terms, for `COc1ccc(C(=O)COC(=O)CNC(=O)c2cccs2)cc1Br` the value was “inactive”; for `COc1cc2[nH]c(C)c(CCN3CCN(c4ccccc4)CC3)c2cc1OC`, “inactive”; for `CC1(C)N=C(SCc2ccccc2Cl)c2ccccc2N1`, “inactive”.
Same read-out and setting: as for `CC(=O)/C(C)=N/O`, the entry is “inactive”; as for `Cc1cccc(C(=O)O)c1[N+](=O)[O-]`, “inactive”.
The same measure, in the same setting: as for `Cc1ccc(/C=C/C(=O)Nc2ccc([N+](=O)[O-])c(NC(=O)/C=C/c3ccc(C)o3)c2)o1`, the figure is 25.1 µM (active); as for `Cc1cccc(CNC(=O)c2cnc3sc(N4CCCCC4)nn3c2=O)c1`, “inactive”; as for `COc1cccc(C(=O)NC2=NC(c3ccc(N(C)C)cc3)CC(=O)N2)c1` (centres undefined), “inactive”.
As to `COc1ccc(-c2nc3c(c(SCC(=O)Nc4ccc(C(=O)O)cc4)n2)Cc2ccccc2O3)cc1`, the Potency result is “inactive”.
Same read-out and setting: for `Cn1c(=O)c(Sc2ccc(Cl)cc2)c(O)c2ccccc21` the value was “inactive”; for `COc1ccc(/C=C/c2ccccn2)cc1OC`, “inactive”.
The same measure, in the same setting: for `CCOC(=O)N1CCc2c(sc(NCc3cccc(F)c3)c2C(=O)Nc2ccccc2OCC)C1` the value was “inactive”; for `c1ccc(C2CNCc3c2ccc2ccccc32)cc1` (centres undefined), 79.4 µM (active); for `COc1ccc(C(=O)C2CCCN(C(=O)c3cnsn3)C2)c(C)c1` (centres undefined), “inactive”.
Same read-out and setting: for `Cc1cc(C)c2c(n1)nn1c(-n3ccnc3)cc(C)nc21` the value was 8.91 µM (active).
`COc1cc(-c2cc3n(C)c(C)c(CCC(=O)Nc4ccc(F)cc4)c(=O)n3n2)cc(OC)c1OC`: the Potency result is “inactive”.
Still for that read-out and setting: for `COc1ccccc1C(=O)OCC(=O)NCCNC(=O)COC(=O)c1ccccc1OC` the value was “inactive”.
On the same count and under the same terms, for `C=CC1(C)CC(=O)C2(O)C(C)(O1)C(OC(C)=O)C(O)C1C(C)(C)CCC(O)C12C` (centres undefined) the value was “inactive”; for `CCOc1ccc(C(C)NC(=O)CN2C(=O)NC3(CCCCC3)C2=O)cc1OCC` (centres undefined), “inactive”; for `COc1ccc(C(=O)C2CCCN(C(=O)c3ccc(OC)o3)C2)c(C)c1` (centres undefined), 39.8 µM (active).
Still for that read-out and setting: as for `CC(C)(C)n1nnnc1C(c1ccc(Cl)cc1)N1CCSCC1` (centres undefined), the entry is “inactive”; as for `C=CCn1c(=S)[nH]c2scc(-c3ccco3)c2c1=O`, 39.8 µM (active); as for `O=C(O)/C(=C/c1c(C(=O)O)[nH]c2cc(Cl)cc(Cl)c12)c1ccccc1`, “inactive”.
Take `CN(Cc1ccccc1)c1ccc(/C=C/c2ccnc3ccccc23)cc1`: the Potency result was “inactive”.
On the same count and under the same terms, for `ClC/C=C/C[n+]1ccccc1Cl` the value was “inactive”; for `COc1ccc(-c2nc3scc(CCNS(=O)(=O)c4cc(F)ccc4OC)n3n2)cc1OC`, “inactive”; for `CCOC(=O)/C=C/C(=O)OCC(=O)NC(c1ccccc1)c1ccccc1`, 28.2 µM (active).
Still for that read-out and setting: as for `CCCCC(CCCC)c1ccc(C=Nc2ccc(/C=C/c3ccnc4ccccc34)cc2)cc1`, the entry is “inactive”; as for `c1ccc(CSc2nnc(-c3ccco3)c(-c3ccco3)n2)cc1`, 2.51 µM (active); as for `COc1ccccc1N1CCN(C(=O)C2CCN(S(=O)(=O)c3c(C)noc3/C=C/c3ccc(C)cc3)CC2)CC1`, “inactive”.
Still for that read-out and setting: as for `COc1ccc(N2C(=O)CSC23C(=O)N(Cc2cccc(F)c2)c2ccccc23)cc1Cl` (centres undefined), the entry is “inactive”; as for `O=C(Nc1ccccc1)c1ccccc1OCc1ccccc1`, “inactive”; as for `CCOc1ccccc1NC(=O)CCn1cnnn1`, “inactive”.
Regarding `Cc1ccc(CNC(=O)C2(C(F)(F)F)C/C(=C\Cc3ccccc3)CCCO2)o1` (centres undefined), the Potency was 28.2 µM (active).
For `CNc1ccc(-c2nc(-c3ccco3)no2)cc1[N+](=O)[O-]`, the Potency entry is “inactive”.
Still for that read-out and setting: as for `CCc1nn(CC(=O)Nc2cccc(C)c2C)c(=O)c2cc3sccc3n12`, the entry is “inactive”; as for `Cc1cc(C)c(NC(=O)c2cc3sc(Cl)cc3n2C)c(C)c1`, “inactive”; as for `COc1cc(C2c3cc4c(cc3C(O)C3COC(=O)C23)OCO4)cc(OC)c1OC` (centres undefined), “inactive”.
The same measure, in the same setting: as for `Cc1ccccc1CN1C[C@@H]2C[C@@H](c3cn(C)nc3-c3ccccc3)N3CCC[C@@]23C1=O`, the figure is 44.7 µM (active); as for `CN1CCN(c2oc(-c3ccc(COc4ccc(Cl)cc4)o3)nc2C#N)CC1`, “inactive”; as for `COC(=O)c1ccc(NC(=O)CCc2c(C)nn(-c3ccc(N4CCCC4)nn3)c2C)cc1`, “inactive”.
The same measure, in the same setting: for `Cc1ccc(/C=C/C(=O)OCC(=O)NCc2ccc(Cl)cc2)o1` the value was “inactive”.
Regarding `COc1ccc(N=Nc2c(-c3ccc(OC)cc3)[nH]oc2=O)cc1`, the Potency entry is “inactive”.
With `Cc1ccc(C2c3[nH]c4ccccc4c3CCN2C(=O)c2cccc(C)c2)cc1` (centres undefined), the Potency result was “inactive”.
On the same count and under the same terms, as for `Cc1nn2c3cc(N4CCOCC4)ccc3nc2c2ccccc12`, the entry is “inactive”.
Same read-out and setting: for `Cc1ccc(SC(=O)COc2ccc(C)c(C)c2)cc1` the value was 8.91 µM (active); for `CCOc1n[nH]c(-c2ccccc2)n1`, “inactive”.
Still for that read-out and setting: as for `COc1ccc(OC)c(CNC(=O)c2c3c(nc4ccccc24)C(=O)N(C2CCCCC2)C3)c1`, the entry is “inactive”; as for `CSc1ccccc1N1CCN(CCCCCC(=O)NC2CCCc3ccccc32)CC1` (centres undefined), “inactive”.
As for `Cn1cc(S(=O)(=O)N2CCCCCC2)cc1C(=O)N1CCN(c2ccc(F)cc2)CC1`, the Potency result was “inactive”.
Still for that read-out and setting: as for `COc1ccc(/C=C/C(=O)c2cc(Br)ccc(=O)c2O)cc1`, the figure is 35.5 µM (active); as for `CC(=O)NC(CC(=O)Nc1nc(-c2ccccc2)c(C(C)=O)s1)c1ccccc1` (centres undefined), “inactive”.
The same measure, in the same setting: as for `COc1ccc(C)cc1-n1c(-c2ccc(C)cc2)cc2c1CC(C)(C)CC2=O`, the entry is “inactive”.
Same read-out and setting: for `COc1ccc(-c2c3c(=O)n(C)c(=O)n(C)c3c3c(C)nc4ccccc4n23)cc1` the value was “inactive”; for `CC1CC(=NNC(=O)C2COc3ccccc3O2)CC(C)(C)C1` (centres undefined), “inactive”.
For `O=C(NCc1ccccc1Cl)C1=Cc2cc(Br)ccc2OC1`, the Potency entry was “inactive”.
Still for that read-out and setting: for `COc1cc(OC)c(/C=C/c2ccnc3ccccc23)c(OC)c1` the value was “inactive”; for `COc1ccc(CCNC(=O)c2nn(C)c3c2CSc2ccccc2-3)cc1OC`, “inactive”.
Turning to `C=C(C)C(=O)O[C@H]1C/C(C)=C\C(=O)/C=C(\C)[C@H](O)[C@@H]2OC(=O)C(=C)[C@@H]21`, the Potency is 39.8 µM (active).
Same read-out and setting: as for `Cc1ccc(C)c(Nc2nnc(-c3ccc(C)c(S(=O)(=O)N4CCCCC4)c3)c3ccccc23)c1`, the entry is “inactive”; as for `COc1ccc(S(=O)(=O)N/N=C\c2ccc(OC)c(COc3ccc(C)cc3[N+](=O)[O-])c2)cc1`, “inactive”.
Still for that read-out and setting: for `COc1ccc(C)cc1NC(=O)COCc1cc(-c2cccs2)on1` the value was “inactive”; for `CC(C)N(C(=O)CN1CCN(S(=O)(=O)c2ccc(Br)s2)CC1)C(C)C`, “inactive”; for `CCOc1ccc(C(C)=O)cc1COC(=O)CNC(=O)c1cccs1`, 22.4 µM (active).
On the same count and under the same terms, as for `COc1cc(OC)c(OC)cc1/C=C/c1nc2ccccc2c(=O)n1-c1ccc(Br)c(C)c1`, the entry is “inactive”.
Regarding `Cc1cccc(NC(=O)CSc2nc3c([nH]c4ccccc43)c(=O)n2-c2cc(C)cc(C)c2)c1`, the Potency result is “inactive”.
`O=C(Nc1cccc(-c2nc3ccccc3o2)c1)c1cccc(Br)c1`: the Potency result is “inactive”.
In the case of `CCOC(=O)c1c(NC(=O)c2cc(CC)on2)sc(C(C)=O)c1C`, the Potency entry was “inactive”.
Take `Cc1nn(CC(=O)O)c(=O)c2cc3cc(F)ccc3n12`: the Potency entry is “inactive”.

Source of the values: PubChem BioAssay AID588453 (National Center for Advancing Translational Sciences (NCATS), 2011).
